# Measurements from PubChem BioAssay (NCATS).
# Inconclusive results are not listed. Where a call stands in place of a potency, no number is given. Activity calls are given as the source filed them. The call rests on the fitted dose curve; in most records, active means well fitted inhibition curve with a large enough effect; inconclusive means small, poorly fitted or top-dose-only effect; inactive means flat fitted curve, though single readings scatter.
# Tests used:
# Assay in all cases: qHTS profiling for inhibitors of Plasmodium falciparum proliferation (AID 504749); further: nearly all actives have a fitted effect of over 60% in size
# Details in all cases: P. falciparum in erythrocytes, SYBR Green DNA, 72 h; series mostly up to 28.7 µM
# Dd2 = system: Dd2
# Summary of the method: (§1)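 Fluorescence of SYBR Green-bound parasite DNA, read at 485/535 nm, served as the growth measure. Infected erythrocytes were cultured with compound 72 h; artemisinin (0.29 uM) and DMSO wells defined the normalization range.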
# ECU = system: ECU
# Summary of the method: as §1
# FAB9 = system: FAB9
# Summary of the method: as §1
# HB3 = system: HB3
# Summary of the method: as §1
# ICS = system: ICS
# Summary of the method: as §1
# JCK = system: JCK
# Summary of the method: as §1
# N140 = system: N140
# Summary of the method: as §1
# P93_24 = system: P93_24
# Summary of the method: as §1
# P94_40 = system: P94_40
# Summary of the method: as §1
# GB4 = system: GB4
# Summary of the method: as §1
# Potency means the concentration at half of the fitted maximal effect.
SMILES,Potency (Dd2),Potency (ECU),Potency (FAB9),Potency (HB3),Potency (ICS),Potency (JCK),Potency (N140),Potency (P93_24),Potency (P94_40),Potency (GB4)
CCCCCC(CC)COC(=O)CC(C(=O)OCC(CC)CCCC)S(=O)(=O)O (stereo not given),inactive,inactive,inactive,inactive,inactive,inactive,inactive,inactive,inactive,–
COCC(=O)Nc1cc(Sc2ccccc2)ccc1N=C(NC(=O)OC)NC(=O)OC,inactive,inactive,inactive,inactive,–,inactive,inactive,inactive,inactive,inactive
CCN(CC)Cc1cc(Nc2ccnc3cc(Cl)ccc23)ccc1O,0.0562 µM (active),0.0316 µM (active),0.0398 µM (active),0.0355 µM (active),0.0398 µM (active),0.0891 µM (active),0.0708 µM (active),0.0355 µM (active),0.0089 µM (active),0.0405 µM (active)
CC1(C)S[C@@H]2[C@H](NC(=O)[C@@H](NC(=O)N3CCNC3=O)c3ccccc3)C(=O)N2[C@H]1C(=O)O,inactive,inactive,inactive,inactive,inactive,inactive,inactive,inactive,inactive,inactive
CCCCC(C)(O)C/C=C/[C@H]1[C@H](O)CC(=O)[C@@H]1CCCCCCC(=O)OC (stereo not given in full),inactive,inactive,inactive,inactive,inactive,inactive,inactive,inactive,inactive,inactive
COc1ccc2c3c1O[C@H]1C[C@@H](O)C=C[C@@]31CCN(C)C2,inactive,inactive,inactive,inactive,inactive,inactive,inactive,inactive,inactive,inactive
O=C(O)CN(CCN(CC(=O)O)CC(=O)O)CC(=O)O,inactive,inactive,inactive,inactive,–,inactive,inactive,inactive,inactive,inactive
CC(=O)Oc1c(C)cc(OCC(O)CNC(C)C)c(C)c1C (stereo not given),inactive,inactive,inactive,inactive,inactive,inactive,inactive,inactive,inactive,–
CCCCCCC(O)C/C=C/CCCCCCCC(=O)O (stereo not given),inactive,inactive,inactive,inactive,inactive,inactive,inactive,inactive,inactive,inactive
C[C@]12O[C@H](C[C@]1(O)CO)n1c3ccccc3c3c4c(c5c6ccccc6n2c5c31)CNC4=O,0.355 µM (active),0.398 µM (active),2 µM (active),0.447 µM (active),0.112 µM (active),4.47 µM (active),0.282 µM (active),0.355 µM (active),0.282 µM (active),0.269 µM (active)
COC(C(=O)C(O)C(C)O)C1Cc2cc3cc(OC4CC(OC5CC(O)C(O)C(C)O5)C(O)C(C)O4)c(C)c(O)c3c(O)c2C(=O)C1OC1CC(OC2CC(OC3CC(C)(O)C(O)C(C)O3)C(O)C(C)O2)C(O)C(C)O1 (stereo not given),0.1 µM (active),0.178 µM (active),1.58 µM (active),0.1 µM (active),0.1 µM (active),–,0.199 µM (active),0.178 µM (active),0.126 µM (active),1.35 µM (active)
CCCCCCCC(=O)O,inactive,inactive,inactive,inactive,inactive,inactive,inactive,inactive,inactive,inactive
CCC(=O)NCCC1CCc2ccc3c(c21)CCO3 (stereo not given),inactive,inactive,inactive,inactive,inactive,inactive,inactive,inactive,inactive,inactive
CCOc1ccc2c(c1)C(C)=CC(C)(C)N2,inactive,inactive,inactive,inactive,–,inactive,inactive,inactive,inactive,inactive
CC(C(=O)O)c1ccc(N2Cc3ccccc3C2=O)cc1 (stereo not given),inactive,inactive,inactive,inactive,inactive,inactive,inactive,inactive,inactive,inactive
COC(=O)[C@H]1[C@H]2CC3c4[nH]c5ccccc5c4CCN3C[C@@H]2CC[C@@H]1O (stereo not given in full),inactive,inactive,inactive,inactive,inactive,inactive,inactive,inactive,–,–
CCCCCCCCCCCCCC[n+]1ccc(C)cc1,2.82 µM (active),3.16 µM (active),12.6 µM (active),3.55 µM (active),1.58 µM (active),–,7.08 µM (active),3.55 µM (active),4.47 µM (active),1.2 µM (active)
CO[C@H](C(=O)[C@@H](O)[C@@H](C)O)C1Cc2cc3cc(O[C@H]4C[C@@H](O[C@H]5C[C@@H](O)[C@H](O)[C@@H](C)O5)[C@@H](O)[C@@H](C)O4)c(C)c(O)c3c(O)c2C(=O)[C@H]1O[C@H]1C[C@@H](O[C@H]2C[C@@H](O[C@H]3C[C@](C)(O)[C@H](O)[C@@H](C)O3)[C@H](O)[C@@H](C)O2)[C@H](O)[C@@H](C)O1 (stereo not given in full),0.0891 µM (active),0.126 µM (active),0.562 µM (active),0.1 µM (active),0.0794 µM (active),–,0.126 µM (active),0.112 µM (active),0.112 µM (active),0.675 µM (active)
O=C(O)CCC(=O)C(=O)O,inactive,inactive,inactive,inactive,inactive,inactive,inactive,inactive,inactive,inactive
C=CCSSSCC=C,inactive,inactive,inactive,inactive,inactive,inactive,inactive,–,inactive,inactive
Cc1ccccc1OCC(O)CNCCOc1ccc(C(N)=O)cc1 (stereo not given),inactive,inactive,inactive,inactive,inactive,inactive,inactive,inactive,inactive,–
Cc1c(C)c2c(c(C)c1O)CC[C@@](C)(CCC[C@H](C)CCC[C@H](C)CCCC(C)C)O2,inactive,inactive,inactive,inactive,inactive,inactive,inactive,inactive,inactive,inactive
CC1=CCC(C(C)(C)O)CC1 (stereo not given),inactive,inactive,inactive,inactive,inactive,inactive,inactive,inactive,inactive,inactive
O=C(COc1ccc(Cl)cc1)OCCNC12CC3CC(CC(C3)C1)C2,inactive,inactive,inactive,inactive,inactive,inactive,inactive,inactive,inactive,–
CN1C(=O)CN2CCc3ccccc3C2c2cc(Cl)ccc21 (stereo not given),inactive,–,inactive,inactive,–,inactive,–,–,inactive,–
CC(=O)Oc1cc(C)c(OC(C)=O)c2ccccc12,–,–,–,–,6.31 µM (active),–,–,7.94 µM (active),–,7.57 µM (active)
CO[C@H]1C[C@@H]2CC[C@@H](C)[C@@](O)(O2)C(=O)C(=O)N2CCCC[C@H]2C(=O)O[C@H]([C@H](C)C[C@@H]2CC[C@@H](OCCO)[C@H](OC)C2)CC(=O)[C@H](C)/C=C(\C)[C@@H](O)[C@@H](OC)C(=O)[C@H](C)C[C@H](C)/C=C/C=C/C=C/1C,0.891 µM (active),1.78 µM (active),–,2 µM (active),0.501 µM (active),10 µM (active),1 µM (active),1.41 µM (active),2 µM (active),1.69 µM (active)

SMILES,Potency (Dd2),Potency (ECU),Potency (FAB9),Potency (HB3),Potency (ICS),Potency (JCK),Potency (N140),Potency (P93_24),Potency (P94_40),Potency (GB4)
O=CCCCC=O,inactive,inactive,inactive,–,7.08 µM (active),inactive,inactive,–,inactive,–
O=C1CSC2(CCN(CCCN3c4ccccc4Sc4ccc(Cl)cc43)CC2)N1,–,–,inactive,–,12.6 µM (active),inactive,–,8.91 µM (active),–,16.9 µM (active)
CC(Cc1ccc(O)c(O)c1)C(C)Cc1ccc(O)c(O)c1 (stereo not given),–,inactive,inactive,inactive,10 µM (active),inactive,inactive,–,–,–
Clc1cc(Cl)c(OCC#CI)cc1Cl,–,–,–,–,7.94 µM (active),–,10 µM (active),7.94 µM (active),11.2 µM (active),10.7 µM (active)
O=S(=O)(O)c1cc(O)c2c(N=Nc3ccc(Nc4ccccc4)c4c(S(=O)(=O)O)cccc34)cc(S(=O)(=O)O)cc2c1,–,inactive,inactive,inactive,–,inactive,–,–,–,inactive
CC[C@@]1(O)C(=O)OCc2c1cc1n(c2=O)Cc2cc3c([N+](=O)[O-])cccc3nc2-1,8.91 µM (active),7.94 µM (active),–,–,5.01 µM (active),–,8.91 µM (active),7.94 µM (active),5.01 µM (active),6.75 µM (active)
CC1=C(/C=C/C(C)=C/C=C/C(C)=C/CO)C(C)(C)CCC1,14.1 µM (active),10 µM (active),inactive,–,7.08 µM (active),inactive,8.91 µM (active),–,–,–
CN=C(NC#N)Nc1ccc(C2=NNC(=O)C[C@@H]2C)cc1,inactive,inactive,inactive,inactive,inactive,inactive,inactive,inactive,inactive,–
COc1cc(-c2ccc(-[n+]3nc(-c4ccccc4)nn3-c3ccc([N+](=O)[O-])cc3)c(OC)c2)ccc1-[n+]1nc(-c2ccccc2)nn1-c1ccc([N+](=O)[O-])cc1,–,12.6 µM (active),–,–,8.91 µM (active),–,–,–,10 µM (active),12 µM (active)
CC1(C)C(C=C(Cl)Cl)C1C(=O)OCc1cccc(Oc2ccccc2)c1 (stereo not given),–,inactive,inactive,inactive,–,inactive,inactive,inactive,inactive,inactive
COC(=O)C1=C(C#N)NC(C)=C(C(=O)OC(C)C)C1c1cccc([N+](=O)[O-])c1 (stereo not given),12.6 µM (active),10 µM (active),–,10 µM (active),7.94 µM (active),–,7.94 µM (active),12.6 µM (active),–,–
O=C(Nc1ccc(Br)cc1)c1cc(Br)c(Br)s1,–,–,inactive,–,–,–,–,–,–,–
C#C[C@]1(O)CC[C@H]2[C@@H]3CCC4=CCCC[C@@H]4[C@H]3C(=C)C[C@@]21CC,inactive,–,inactive,inactive,10 µM (active),inactive,–,–,–,inactive
CCOC(=O)C1=C(C)NC(C)=C(C(=O)OCC)C1c1ccccc1C=CC(=O)OC(C)(C)C,–,–,11.2 µM (active),12.6 µM (active),4.47 µM (active),inactive,10 µM (active),7.08 µM (active),–,10.7 µM (active)
CCCCC(=O)O[C@]1(C(=O)CO)[C@H](C)C[C@H]2[C@@H]3CCC4=CC(=O)C=C[C@]4(C)[C@@]3(F)[C@@H](O)C[C@@]21C,inactive,–,inactive,inactive,–,inactive,–,–,inactive,–
CCCCCCCC/C=C\CCCCCCCC(=O)O,inactive,–,inactive,inactive,inactive,inactive,inactive,inactive,inactive,inactive
CN(C)CCCN1c2ccccc2C(C)(C)c2ccccc21,–,inactive,inactive,inactive,–,inactive,–,–,–,–
CCOc1ccc(N=Nc2ccc(N)cc2N)cc1,inactive,–,inactive,inactive,–,inactive,inactive,–,–,–
O=C(O)c1cc(=O)c2c3nc4ccccc4oc-3cc(=O)c2[nH]1,12.6 µM (active),–,inactive,12.6 µM (active),0.891 µM (active),inactive,inactive,–,inactive,16.9 µM (active)
CCCCC(CC)COC(=O)CC(C(=O)OCC(CC)CCCC)S(=O)(=O)O (stereo not given),–,–,–,–,–,–,–,–,–,inactive
CCN(CC)CCOc1ccc(-c2nc3cc(Cl)ccc3s2)cc1,–,–,inactive,inactive,–,inactive,inactive,–,–,16.9 µM (active)
Nc1c(Br)cc(Br)cc1CNC1CCC(O)CC1 (stereo not given),inactive,inactive,inactive,inactive,–,inactive,inactive,inactive,inactive,–
O=C(Nc1cccc(C(F)(F)F)c1)c1cc(Br)cc(Br)c1O,–,10 µM (active),–,–,8.91 µM (active),10 µM (active),11.2 µM (active),–,–,–
NC(=O)c1ncn(C2OC(CO)C(O)C2O)n1 (stereo not given),inactive,inactive,inactive,inactive,inactive,inactive,inactive,inactive,inactive,–
CCOC(=O)C1=CC2(CC)CCCN3CCc4c(n1c1ccccc41)C32 (stereo not given),12.6 µM (active),11.2 µM (active),7.94 µM (active),12.6 µM (active),10 µM (active),–,8.91 µM (active),7.94 µM (active),12.6 µM (active),–
CCCCCCOc1ccc(C(=N)N(CCCC)CCCC)c2ccccc12,–,8.91 µM (active),–,–,2.82 µM (active),–,–,inactive,12.6 µM (active),10.7 µM (active)
Oc1cc(O)c2c(c1)OC(c1ccc(O)c(O)c1)C(O)C2 (stereo not given),inactive,–,inactive,inactive,inactive,inactive,inactive,inactive,inactive,–
